Screening data (PubChem)
Sm TGR block = inhibitors of Schistosoma mansoni thioredoxin glutathione reductase | purified TGR, DTNB reduction, TNB absorbance 405 nm | 360,000 tested, 3% active | Q962Y6 | Potency, µM (top dose mostly 114 µM), actives largely listed as inhibitors; note: nearly all actives have a fitted effect of over 60% in size
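First, TGR (20 nM dispensed) and NADPH were mixed with compound. Second, a 15 min room-temperature incubation followed. Third, further NADPH and then DTNB were added to start the reaction. Finally, TNB absorbance was monitored kinetically.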
Pf growth 48h = P. falciparum growth inhibition at 48 hours (one generation). 310,000 tested, 5.9% active. Potency, µM (doses to about 28.7 µM), most hits filed as inhibitors. P. falciparum luciferase growth in erythrocytes, 48 h
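Erythrocytes infected with P. falciparum carrying an integrated firefly luciferase reporter (2% hematocrit, 0.1% parasitemia final) were exposed to compounds in RPMI 1640 with 0.5% Albumax at 37 C, 5% CO2. Growth inhibition was scored as reduced luminescence.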
FBPA Giardia inh = inhibitors of Giardia lamblia fructose-1,6-bisphosphate aldolase; purified Giardia FBPA; Potency, µM (doses to about 59.6 µM), hits mostly inhibitors; 290,000 tested, 0.71% active; A8B2U2; note: nearly all actives have a fitted effect of over 55% in size
Target sequence (A8B2U2 whole entry, looked up): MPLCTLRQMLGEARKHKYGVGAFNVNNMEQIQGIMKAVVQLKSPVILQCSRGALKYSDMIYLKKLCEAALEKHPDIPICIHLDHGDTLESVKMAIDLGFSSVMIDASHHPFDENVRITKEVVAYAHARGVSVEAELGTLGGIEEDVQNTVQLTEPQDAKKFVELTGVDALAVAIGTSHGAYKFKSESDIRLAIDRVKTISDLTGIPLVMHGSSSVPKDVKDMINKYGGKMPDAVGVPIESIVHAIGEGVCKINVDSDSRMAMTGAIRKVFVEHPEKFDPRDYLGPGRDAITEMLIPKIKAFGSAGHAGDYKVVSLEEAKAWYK
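40 nM FBPA preincubated 10 min at RT with compound (up to 57.5 uM final), then substrate plus GAPDH/TPI/NAD/arsenate coupling and diaphorase/resazurin added. Fluorescence read after 20 min at RT, 525/598 nm.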
HCMV antiviral = human cytomegalovirus inhibition. HFF cells, HCMV-luciferase reporter, 72 h; hits give low values. activity change, negative = inhibition, % at 57.5 µM. 410,000 tested, 4.5% active; in the data active = activity change below about -60%; inconclusive = no clear call, values can overlap the other calls; inactive = above about -39%
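Screen run at 2 compound doses on HFFs infected with reporter HCMV, MOI 1 PFU/cell. Luciferase activity from cell lysates at 72 h post infection gave inhibition relative to buffer-only and Salinomycin wells.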
Pf growth 96h = P. falciparum growth inhibition at 96 hour, primary screen for plastid delayed-death inhibitors. Potency, µM (doses to about 28.7 µM), most hits filed as inhibitors. 320,000 tested, 6.9% active. AID 504834. P. falciparum luciferase reporter growth, 96 h
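Compounds incubated with erythrocytes infected by luciferase-expressing P. falciparum (2% hematocrit, 0.05% parasitemia final) for 96 hours, 37 C in 5% CO2. Growth inhibition scored as decreased luciferase luminescence.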
Hits are given with their value; n = inactive; u = inconclusive; x = not tested or not shown; ! = not active in a repeat; [ ] = dose if it differs, or a comment. A selection: hits, their analogues and other compounds. The true share with any hit is near 14%. Unless noted, calls come from the whole dose curve; as a rule, active = well fitted curve in the direction sought with a large enough effect; inconclusive = small, poorly fitted or top-dose-only effect, or another doubt; inactive = no such curve, though single readings can be large; an effect the other way counts as inactive or inconclusive.

SMILES	Sm TGR block	Pf growth 48h	FBPA Giardia inh	HCMV antiviral	Pf growth 96h
O=C1CCCCc2sc(Br)c([N+](=O)[O-])c2N1	0.794µM	n	n	n	n
O=C(COc1ccccc1)Nc1ccc(N2CCN(C(=O)c3ccco3)CC2)cc1	n	u	n	n	u
O=C1N=c2ccccc2=C1c1c(O)n(-c2cccc(F)c2)[nH]c1=O	22µM	n	u	n	n
COc1ccccc1-c1cn[nH]c1-c1ccc(OCc2ccccc2F)cc1O	n	7.4µM	n	n	3.7µM
COc1ccccc1CN(C)CC(=O)Nc1cccc2ccccc12	n	n	n	n	n
CC(C)(C)OC(=O)/C=C/[C@@H]1Cc2ccccc2N1	x	x	x	n	x
CN1C(=O)C(C)(C)c2cc(S(=O)(=O)N3CCC(C(=O)NCc4ccc(F)cc4)CC3)ccc21	n	u	n	n	13.1µM
COCCN(C(=O)Cc1cccs1)C(C(=O)NC1CCCC1)c1ccc(OC)c(OC)c1 (stereo not given)	n	n	n	n	n
O=C(Cc1nc2ccccc2[nH]1)N/N=C/c1ccccc1	n	n	n	n	n
NC(=O)N/N=C/c1ccccc1OCc1cccc2ccccc12	n	n	n	n	13.1µM
O=C(NCc1ccco1)C1=CN2CCN(Cc3ccccc3)C(=O)N=C2O1	x	x	x	n	x
COc1ccc(-c2c(C)nn3c(N4CCC(C(=O)NCCN(C)C)CC4)cc(C)nc23)cc1OC	n	10µM	n	n	n
COC(=O)c1ccc(Cn2cnc3ccccc3c2=O)cc1	n	n	n	n	u
O=[N+]([O-])c1ccc(N=Nc2ccc(O)cc2O)cc1	n	x	n	-99.4	0.329µM
CCCCOc1ccc(C(=O)NNC(=O)C2C3CCC(C3)C2C(=O)O)cc1 (stereo not given)	n	n	x	n	n
O=C(N/N=C/c1ccc(OCCCF)cc1)c1ccc(C(F)(F)F)cc1	n	u	n	n	n
Cc1nn(Cc2ccccc2Cl)c2sc(C(=O)NCc3ccc4c(c3)OCO4)cc12	n	x	n	n	11.7µM
COc1ccccc1N1CCN(S(=O)(=O)c2cc(-c3cc(C)no3)ccc2C(C)C)CC1	n	u	n	n	n
CCN(CC)CCN=Cc1c(O)n(Cc2ccccc2)c(=O)[nH]c1=O	n	n	n	n	n
O=C(CCNC(=O)c1ccco1)NCc1ccc(F)cc1	x	x	x	n	x
Cc1ccc(-c2cn3cccc(C)c3n2)cc1	n	n	n	n	u
Cn1c(=O)c(=O)n(C)c2cc(N3CCOCC3)c(NS(=O)(=O)c3ccc(Br)cc3)cc21	25µM	n	u	n	u
Cc1cc(C(=O)CCl)c(C)n1CCc1ccc(F)cc1	2.51µM	u	n	-83.5	u
COc1ccccc1N1CCN(C(=O)CCc2nnc3ccc(N4CCCC4)nn23)CC1	n	n	x	n	u
C/C(=N\NC(=O)c1cccc(N/N=C(\C)c2ccc([N+](=O)[O-])cc2)c1)c1ccc([N+](=O)[O-])cc1	n	1.65µM	n	n	4.15µM
SMILES	Sm TGR block	Pf growth 48h	FBPA Giardia inh	HCMV antiviral	Pf growth 96h
COc1ccc(CNC(=O)CN2C(=O)C3CCCN3c3ncc(Cl)cc32)cc1 (stereo not given)	n	u	n	n	x
CCCCNc1nc(C)nc2c1nc(-c1ccccc1)n2CC1CCCN1CC (stereo not given)	x	x	n	x	x
COCCC(=O)N1CCC(Oc2ccc(C(=O)NCCn3cccn3)cc2)CC1	n	n	n	n	u
C=CCSc1nc2c(c(C3CC=CCC3)c1C#N)CCC2 (stereo not given)	n	u	n	n	8.28µM
COC(=O)n1c(=O)oc2ccccc21	n	n	n	n	n[5.75 µM]
CCN1/C(=C/c2ccc3cc(C)ccc3[n+]2CC)Sc2ccccc21	n	0.59µM	n	-102	n
Cc1ccccc1CNC(=O)c1ccc2[nH]c(C)c(C)c2c1	n	x	x	n	x
O=C(NC1CCCCC1)C1COc2ccccc2O1 (stereo not given)	28µM	n	x	n	n
COc1ccc2nc3cc(Cl)ccc3c(Nc3cc(CN4CCCC4)c(O)c(CN4CCCC4)c3)c2n1	n	0.052µM	n	-100	u
COc1ccc(C(=O)NCN2CCN(c3ccccc3)CC2)cc1OC	n	n	x	n	u
CCOc1nc2cccc(C(=O)O)c2n1Cc1ccc(-c2ccccc2-c2nn[nH]n2)cc1	x	u	x	n	2.1µM
COc1ccccc1N1CCN(S(=O)(=O)c2c(C)nc3sccn3c2=O)CC1	n	x	x	n	x
CN(C)CC(C(=O)Cc1ccccc1)c1ccccc1 (stereo not given)	x	x	x	-96.5	x
C=CCc1cccc(/C=N/NC(=O)CNc2ccccc2OC)c1O	n	u	n	-98	n
Cc1ccc(N2CCN(c3ccc(C)cc3)C(CC(=O)O)C2=O)cc1 (stereo not given)	n	12µM	n	n	u
O=C(O)CCCC(=O)OCCc1cc2ccccc2c(=O)o1	x	x	x	n	x
COc1ccc(CCn2c(C)cc(C(=O)CCl)c2C)cc1OC	11.2µM	u	n	-100.2	u
C[C@]12CC[C@H](O)C[C@H]1CC[C@@H]1[C@@H]2CC[C@]2(C)[C@@H](C3=CC(=O)OC3)CC[C@]12O	n	n	x	-97.0	n
OCC1(Cc2ccc(Cl)cc2)CCN(CC2CC=CCC2)CC1 (stereo not given)	n	6.57µM	n	n	n
Cc1ccccc1CNS(=O)(=O)c1ccccc1[N+](=O)[O-]	n	n	n	n	0.66µM
CC(C)=CC1C(C(=O)OC(C#N)c2cccc(Oc3ccccc3)c2)C1(C)C (stereo not given)	x	x	x	n	x
CCCc1nc2ccccc2n1CCOc1ccccc1	n	x	n	n	4.1µM
Oc1c(Br)cc(/C=N/Nc2ccc(Cl)nn2)cc1Br	n	0.52µM	n	n	1µM
O=c1cc(CN2CCN(Cc3ccccc3)CC2)c2cc3c(cc2o1)CCC3	35.5µM	u	n	n	n
CSc1ccccc1NC(=O)CN(C)CC(=O)NCc1ccccc1	n	n	n	-84	n
Cc1ccc(-n2c(-c3ccc(Br)cc3)n[nH]c2=S)c(C)c1	x	x	x	n	x
CC(Oc1ccc2c(c1)oc(=O)c1ccccc12)C(=O)NC(Cc1c[nH]c2ccc(O)cc12)C(=O)O (stereo not given)	n	n	n	n	n
Cc1ccc(-c2cccc(C3CC=CC4C3C(=O)N(Cc3ccccc3)C4c3ccc4ccccc4c3)c2)cc1 (stereo not given)	n	u	n	n	u
CCOc1ccc(NC(=O)N(CCN2CCOCC2)Cc2ccc3c(c2)CCCN3CC)cc1	n	u	n	n	n
